These results are taken from publication PMC5540273 (PLoS ONE, 2017).

What all share (settings): concentration: 1 μM, replicates: in singlicate; n = 1
In test [1] the test system is EIF2AK1.
The test system of test [2] is EPHA1.
Test [3] has as its system EPHA2.
For test [4], the system named is EPHA3.
Test [5] concerns EPHA4.
In test [6] the test system is EPHA5.
In test [7] the test system is EPHA6.
The test system of test [8] is EPHA7.
Test [9] deals with EPHA8.
Test [10] deals with EPHB1.
Test [11] has as its system EPHB2.
For test [12], the system named is EPHB3.
For test [13], the system named is EPHB4.
Test [14] concerns EPHB6.
The test system of test [15] is ERBB2.
Test [16] deals with ERBB3.
For test [17], the system named is ERBB4.
Test [18] deals with T1, ERK1.
T1 construct: gene MAPK3

Test [19] relates to T2, ERK2.
T2 construct: gene MAPK1

Test [20] deals with T3, ERK3.
T3 construct: gene MAPK6
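Further: KINOMEscan kinase panel screen.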

`CSc1ccc(NC2=C(c3ccccc3Cl)C(=O)NC2=O)cc1` [SB-342411]: the “%Inh” value in test [1] came to 0%; in test [2], 2%; in [3], 27%; in [4], 16%; in [5], 7%; in test [6], 0%. The “%Inh” value in [7] is reported as 0%; in [8], 6%; in test [9] it was 14%; in [10], 9%; in test [11], 15%; in test [12], 0%. The “%Inh” value in test [13] is 3%; in test [14] it was 18%; in [15], 0%; in test [16] it was 0%; in test [17], 0%; in [18] it was 5%. For the same compound, the “%Inh” value in [19] and in [20] was 0% in each case.

`OCCOCCn1ccc2ncnc(Nc3ccc(Oc4cccc(Cl)c4)c(Cl)c3)c21`: the “%Inh” value in test [1] worked out at 0%; in test [2] it was 0%; in test [3], 1%; in test [4], 0%; in [5], 0%; in test [6] it was 0%. The “%Inh” value in test [7] turned out to be 0%; in [8] it was 0%; in [9], 0%; in [10] it was 2%; in test [11], 0%; in test [12], 6%. In addition, the “%Inh” value turned out to be 0% in [13]; 2% in [14]; 100% in test [15]; 0% in test [16]; 96% in test [17]; 0% in test [18]. Also, the “%Inh” value in test [19] and in test [20] was 0% each time.

For the compound `CN1CCC(n2cnc(-c3ccc(F)cc3)c2-c2ccnc(NC3CCNCC3)n2)CC1` [SB-229482], the “%Inh” value in test [1] is recorded as 0%; in test [2] it was 0%; in test [3], 5%; in test [4], 18%; in test [5], 7%; in test [6], 5%. In addition, the “%Inh” value came out at 5% in [7]; 0% in test [8]; 0% in test [9]; 0% in test [10]; 11% in test [11]; 4% in test [12]. The “%Inh” value in test [13] is recorded as 0%; in [14], 8%; in [15] it was 32%; in test [16], 18%; in test [17] it was 4%; in [18] it was 0%. The entries for the “%Inh” value in test [19] and in [20] were 14% and 30%, respectively.

As for `CNc1nccc(-c2c(-c3ccc(F)cc3)ncn2CCCN2CCOCC2)n1` [SB-222516], the “%Inh” value came to 12% in test [1]; 14% in test [2]; 0% in test [3]; 0% in test [4]; 0% in [5]; 0% in [6]. In addition, the “%Inh” value in [7] is given as 0%; in [8], 21%; in test [9], 25%; in [10], 17%; in [11], 0%; in test [12], 0%. The “%Inh” value in [13] came out at 8%; in test [14] it was 0%; in test [15], 0%; in test [16], 30%; in test [17], 8%; in test [18], 7%. Further, the figures for the “%Inh” value in [19] and in test [20] were 1% and 0%, respectively.

Consider `Cc1cccc(-c2nc(Nc3ccc4[nH]nnc4c3)c3ccccc3n2)n1` [GW867587], for which the “%Inh” value in [1], in test [2], in test [3], in test [4], in test [5] and in test [6] was 0% each time. The “%Inh” value in [7] was 0%; in [8] it was 0%; in test [9], 0%; in test [10], 6%; in test [11], 0%; in test [12], 0%. Besides, the “%Inh” value in test [13] was 0%; in [14], 0%; in test [15] it was 0%; in test [16], 0%; in test [17], 11%; in [18], 0%. Further, the “%Inh” value in [19] and in [20] was 0% each time.

In the case of `CC(C)N1CCC(n2cnc(-c3ccc(F)cc3)c2-c2ccnc(N)n2)CC1` [SB-223132], the “%Inh” value is 0% in test [1]; 28% in test [2]; 46% in [3]; 0% in test [4]; 0% in test [5]; 0% in test [6]. Also, the “%Inh” value in test [7] was determined as 0%; in test [8] it was 0%; in test [9], 17%; in test [10] it was 0%; in [11], 32%; in test [12] it was 0%. The “%Inh” value in [13] is recorded as 22%; in test [14] it was 0%; in test [15] it was 16%; in test [16], 44%; in test [17], 0%; in [18], 0%. Further, the “%Inh” value in test [19] came to 11%; in test [20] it was 0%.

Turning to `Cl.O=S(=O)(c1cccc(F)c1)c1ccc(Nc2ncnc3cc(Br)sc23)cc1Cl` [GSK306886], the “%Inh” value in [1] is 0%; in test [2], 9%; in [3], 9%; in [4], 14%; in test [5], 19%; in test [6], 0%. Moreover, the “%Inh” value in test [7] was found to be 16%; in test [8] it was 2%; in test [9] it was 2%; in [10], 10%; in [11], 42%; in [12] it was 19%. In addition, the “%Inh” value in test [13] turned out to be 17%; in test [14] it was 0%; in test [15], 98.7%; in test [16], 0%; in test [17] it was 43%; in test [18] it was 0%. Besides, the results for the “%Inh” value in test [19] and in test [20] were 0% and 10%, respectively.

`C[C@H]1CC[C@@H](C(=O)Nc2ccccc2)CN1c1cc(-c2ccc3c(N)n[nH]c3c2)nc(N)n1` [GSK2283293]: the “%Inh” value in test [1] is 10%; in test [2] it was 0%; in test [3], 11%; in test [4], 0%; in [5], 3%; in test [6], 0%. Also, the “%Inh” value is on record as 15% in [7]; 6% in test [8]; 23% in [9]; 22% in test [10]; 0% in test [11]; 24% in [12]. In addition, the “%Inh” value turned out to be 12% in test [13]; 13% in test [14]; 25% in test [15]; 0% in test [16]; 39% in test [17]; 0% in test [18]. The “%Inh” value is on record as 2% in test [19] and 4% in [20].

As for `C[C@@H]1CCN(C(=O)CO)C[C@@H]1N(C)c1ncnc2[nH]ccc12`, the “%Inh” value amounted to 5% in test [1]; 8% in test [2]; 0% in test [3]; 0% in test [4]; 0% in [5]; 2% in [6]. The “%Inh” value is 0% in test [7]; 0% in test [8]; 0% in test [9]; 9% in test [10]; 0% in test [11]; 0% in test [12]. Further, the “%Inh” value in test [13] is recorded as 0%; in test [14], 17%; in test [15], 19%; in test [16], 0%; in test [17] it was 11%; in [18], 0%. In addition, the entries for the “%Inh” value in [19] and in [20] were 0% and 14%, respectively.

Regarding `CSc1nn2c(=O)cc(N3CCOCC3)nc2n1Cc1cccc(Cl)c1Cl` [GSK2347225], the “%Inh” value in [1] is recorded as 2%; in test [2] it was 1%; in test [3], 11%; in test [4] it was 15%; in test [5], 8%; in test [6], 1%. Besides, the “%Inh” value in test [7] was 3%; in test [8], 12%; in test [9], 15%; in test [10], 29%; in test [11] it was 0%; in test [12], 6%. The “%Inh” value in test [13] was found to be 11%; in test [14] it was 52%; in test [15], 0%; in test [16] it was 0%; in test [17], 0%; in [18], 0%. The “%Inh” value in test [19] came to 17%; in [20], 15%.

Turning to `O=c1cc(N2CCOCC2)nc2n(Cc3cccc(Cl)c3)ccn12` [GSK2296823], the “%Inh” value in test [1] is on record as 7%; in test [2], 17%; in [3], 14%; in test [4] it was 82%; in test [5], 20%; in test [6], 0%. Besides, the “%Inh” value in test [7] is reported as 19%; in test [8] it was 7%; in test [9], 17%; in test [10], 8%; in [11], 0%; in [12], 15%. The “%Inh” value in [13] came out at 9%; in [14] it was 56%; in test [15], 0%; in test [16] it was 0%; in [17], 100%; in test [18], 0%. Besides, the “%Inh” value in test [19] and in [20] was 0% each time.

Turning to `O=C(NCCCN1CCCC1=O)c1cnc(NCc2cc(Cl)ccc2Cl)nc1NC1CCNCC1`, the “%Inh” value in test [1] was 0%; in test [2], 9%; in [3], 2%; in test [4], 0%; in test [5], 0%; in test [6] it was 2%. Besides, the “%Inh” value in test [7] is 0%; in test [8] it was 0%; in test [9], 0%; in test [10], 7%; in test [11], 0%; in test [12], 0%. The “%Inh” value in test [13] was 0%; in [14], 19%; in [15] it was 9%; in test [16], 3%; in test [17] it was 0%; in test [18], 0%. Moreover, the results for the “%Inh” value in [19] and in test [20] were 11% and 0%, respectively.
